MITF primary – MITF inhibitors, primary screen, biochemical, AlphaScreen, human; Microphthalmia-associated transcription factor (Homo sapiens), O75030; AlphaScreen MITF homodimerization, bead proximity signal; inhibition, % at 2.6 µM; actives 0.91% (n = 650,000); AID 1259374, 2018; in the data active = inhibition above about 50%;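 note: 0% = vehicle wells with protein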
Target sequence (O75030 whole entry, looked up): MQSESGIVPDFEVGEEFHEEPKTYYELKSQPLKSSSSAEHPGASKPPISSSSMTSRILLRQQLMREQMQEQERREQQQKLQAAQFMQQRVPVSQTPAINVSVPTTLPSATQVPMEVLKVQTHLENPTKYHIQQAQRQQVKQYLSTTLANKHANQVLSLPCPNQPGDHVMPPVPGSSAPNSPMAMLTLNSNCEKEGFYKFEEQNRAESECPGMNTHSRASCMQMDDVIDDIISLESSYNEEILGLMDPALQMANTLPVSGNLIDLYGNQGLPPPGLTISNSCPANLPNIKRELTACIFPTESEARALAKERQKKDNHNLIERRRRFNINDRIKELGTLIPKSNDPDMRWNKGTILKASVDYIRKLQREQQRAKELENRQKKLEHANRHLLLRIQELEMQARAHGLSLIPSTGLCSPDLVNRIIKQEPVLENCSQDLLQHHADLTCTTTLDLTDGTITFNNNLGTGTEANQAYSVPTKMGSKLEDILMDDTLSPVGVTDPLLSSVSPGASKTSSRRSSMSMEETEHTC
TEAD-YAP inh – TEAD-YAP interaction inhibition, primary screen, TEAD-YAP interaction inhibitor project, luminescence, HEK-TIYL cells | TEAD-Gal4/YAP UAS-luciferase luminescence | actives 1.4% (n = 640,000) | AID 1259422, 2018 | inhibition, % at 9.12 µM; in the data active = inhibition above about 32%;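 note: 0% = median of test compound wells and 100% = reference inhibitor wells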
GPR151 activ – activators of human GPR151, primary screen, cell-based, PathHunter beta-arrestin, luminescence; PathHunter beta-arrestin GPR151 cells; activation, % at 11.2 µM; actives 1% (n = 650,000); in the data active = activation above about 4.9%;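 note: 0% = median of compound wells and 100% = cells with positive control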
FBW7 act – FBW7 E3 ligase activators, primary screen, biochemical, AlphaScreen, human. F-box/WD repeat-containing protein 7 (Homo sapiens), Q969H0. AlphaScreen FBW7–phospho-cyclin E peptide binding, activator screen. normalized activity (activation), % at 26.1 µM. actives 0.13% (n = 650,000). AID 1259310, 2017; in the data active = normalized activity above about 1.9%;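 note: purified mutant Fbw7 with reduced substrate affinity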
* = called active by the depositor. A selection: hits, their analogues and other compounds. The true share with any hit is near 3.5%.

SMILES	MITF primary	TEAD-YAP inh	GPR151 activ	FBW7 act
Cc1ccc(S(=O)(=O)Nc2cc(C(=O)N3CCOCC3)ccc2N2CCCCC2)cc1	-4	2	0	0
CSCCC(NC(=O)/C(=C\c1cccc([N+](=O)[O-])c1)NC(=O)c1ccco1)C(=O)O (stereo not drawn)	9	16	-1	0
COC(=O)c1cc(Nc2ccc3c(c2)OCO3)c2cc(C)ccc2n1	-11	13	0	0
CC(C)(C)n1nnnc1C(c1ccccc1)N1CCc2ccccc2C1 (stereo not drawn)	-7	2	0	0
CCS(=O)(=O)Nc1ccc(-c2cn3c(C)csc3n2)cc1	0	33*	2	0
O=C(COc1ccc(Cl)cc1Cl)Nc1ccccc1	6	36*	1	0
CCc1ccccc1NC(=O)C1CC(=O)N(c2ccc(F)cc2)C1 (stereo not drawn)	-3	1	0	0
O=C1CC(c2ccccc2)CC(O)=C1C=NCc1ccc2c(c1)OCO2 (stereo not drawn)	-7	38*	0	0
COC(=O)c1c(NC(=O)c2ccc3c(c2)OCO3)sc(C)c1C	0	-9	0	0
O=C1NC(=O)N(c2ccc(F)cc2)C(=O)/C1=C/c1ccco1	73*	-1	1	0
CNc1nc2ccccn2c(=O)c1/C=C1\SC(=S)N(Cc2ccccc2)C1=O	1	0	0	0
CCCOc1ccc2c(=O)c(-c3ccccc3)coc2c1C	-2	-40	-1	0
CCCCC(=O)NC(=S)Nc1ccc(C(=O)O)c(Cl)c1	-3	2	0	0
COC(=O)C(CSCSC)NS(=O)(=O)c1ccc(C)cc1 (stereo not drawn)	2	8	3	0
COc1ccccc1C1CC(=O)c2c(ccc3ccccc23)N1 (stereo not drawn)	4	61*	0	0
CN(C)c1ccc(Nc2nc(N)c3ccccc3n2)cc1	23	91*	-10	-1
COC(=O)CN1C(=O)COc2cc(S(=O)(=O)Nc3ccccc3)ccc21	-4	4	0	0
CC(C)CC(c1nnnn1C1CCCC1)N1CCN(C(=O)c2ccco2)CC1 (stereo not drawn)	-12	55*	0	0
c1ccc(-n2cnc3c(NC4CC4)nc(Nc4ncccn4)nc32)cc1	-7	23	0	0
CC(=O)c1ccc(-c2ccc(N)c(C(=O)c3ccccc3)c2)cc1	-5	58*	0	0
CCOc1cccc2cc(-c3cc(=O)oc4cc(OC(C)=O)ccc34)c(=O)oc12	9	-6	2	0
COc1cccc2sc(N3CCOCC3)nc12	16	-33	0	2.0*
CCOC(=O)/C=C(\Nc1ccc(C)cc1N)c1ccccc1	-10	38*	-9	0
CCOC(=O)C(C#N)C(=O)c1ccc(F)c(F)c1 (stereo not drawn)	-5	0	-1	0
CCOc1cc(/C=N/Nc2nc3c(c(=O)n(C)c(=O)n3C)n2Cc2ccccc2)ccc1O	0	44*	-1	0
SMILES	MITF primary	TEAD-YAP inh	GPR151 activ	FBW7 act
c1ccc(OCCNc2nc(Nc3cccnc3)nc3c2ncn3-c2ccccc2)cc1	-4	11	2	0
COC(=O)c1cc(Nc2cccc(OC)c2)c2cc(Cl)ccc2n1	4	38*	0	0
COc1ccc(CCC(=O)N2CCC3(CC2)OCc2ccccc2O3)cc1OC	8	40*	-1	0
O=C1CCCN1CCCNc1nc(Nc2cnccn2)nc2c1ncn2-c1ccccc1	-2	46*	-1	0
CCC[C@@H]1NC(=O)[C@H]2CN(Cc3ccc(Cl)cc3)CCN2C1=O	13	5	-2	0
O=C(CC1(C(F)(F)F)NCCN1)c1ccc(Cl)cc1	5	1	3	0
Cc1ccc(Oc2ccc(NC(=O)c3ccncc3)cc2)cc1C	7	36*	0	0
CC1(C)CC(=O)C(C(C2=C(O)CC(C)(C)CC2=O)c2ccccc2[N+](=O)[O-])C(=O)C1 (stereo not drawn)	0	1	-1	0
Cc1ccc2c(c1)Cc1nc3ccccc3nc1-2	-1	65*	-10	0
Cc1ccc(-c2nc(-c3ccccn3)no2)c(Cl)c1	7	98*	-11	0
COC(=O)c1c(N2C(N)=C(C#N)C(c3ccccc3)C3=C2CCCC3=O)sc2c1CCCC2 (stereo not drawn)	-4	54*	0	0
CCn1cc(-c2ccc3cnc(Nc4ccc(-n5cnc(N6CCOCC6)n5)cc4)nc3c2Cl)cn1	12	0	0	0
C=CCNC(=S)Nc1cc(C(=O)OC)cc(C(=O)OC)c1	10	9	1	0
CC(C)C[C@@H](NC(=O)[C@H](Cc1ccccc1)NC(=O)c1cnccn1)B(O)O	-8	62*	2	0
N#CCc1ccc(NC(=O)C2(c3ccccc3)CCCC2)cc1	10	5	0	0
COCCNCCOCCOc1c(C)cccc1C	31	9	0	1
CC(=O)Nc1ccc(Nc2nc(Nc3ccccc3)nc3c2ncn3-c2ccccc2)cc1	2	46*	3	0
Cc1ccc(Cl)cc1NC(=O)CSc1nnc(CN2CCOCC2)n1C	9	6	1	0
CCOC(=O)c1ccc(Nc2ccc([N+](=O)[O-])c3nonc23)cc1	12	2	2	1.9*
CC1CN(c2ncn(-c3ccc(Nc4ncc5ccc(-c6cnn(C)c6)c(Cl)c5n4)cc3)n2)CC(C)O1 (stereo not drawn)	21	57*	0	0
CCOC(=O)c1ccc(NC(=O)/C(=C/c2cccc(Br)c2)NC(=O)c2ccco2)cc1	-5	13	-1	0
Nc1nc(Nc2ccc3c(c2)OCO3)cc(Nc2nccc3ccccc23)n1	10	36*	-1	0
Oc1ccc(/C=N/N2CCN(Cc3ccccc3)CC2)cc1O	35	5	0	0
CCC(CO)Nc1ccc2ncc(-c3cccc(CO)c3)n2n1 (stereo not drawn)	-14	48*	0	0
COc1ccc(Br)cc1C1C(C(=O)OCC2CCCO2)=C(C)NC2=C1C(=O)CCC2 (stereo not drawn)	1	8	-1	0
SMILES	MITF primary	TEAD-YAP inh	GPR151 activ	FBW7 act
Cc1nc(C)n(-c2ccc(Nc3nccc(-c4cccc(-n5cncn5)c4)n3)cc2)n1	9	45*	0	0
CC(=O)NC(C(=O)OCc1cnc(-c2ccccc2)s1)C(C)C (stereo not drawn)	4	59*	-7	0
N/C(=N\N=C\c1cccc([N+](=O)[O-])c1)c1ccccn1	-2	43*	-4	0
Cc1cc(C)c2nc3nc(C)c(C)cc3c(N)c2c1	16	81*	-2	0
CCOc1ccc(/C=C(\C#N)c2nc(-c3cc4cc(Br)ccc4oc3=O)cs2)cc1	-6	-4	-1	0
Cc1nc(-c2ccc(C(=O)Nc3ccc(O)cc3)cc2)cs1	-4	91*	-1	0
CC(=O)Nc1cccc(-c2cnc3c(NCC4CC4)nccn23)c1	7	80*	-1	-1
